A selection: hits, their analogues and other compounds. The true share with any hit is near 1.2%.
Furin inh: blocks human furin protease activity. P09958. purified furin, fluorogenic substrate cleavage. inhibition, % at 20 µM or 30 µM. 0.061% of 220,000 active. AID 463115; in the data active means inhibition above about 25%
PKD1 kinase inh: inhibitors of human PKD1 kinase; Q15139; PKD1 kinase fluorescence polarization assay; inhibition, % (test concentration not listed); 0.056% of 200,000 active; AID 797; in the data active means inhibition above about 50%
p97 ATPase inh: inhibitors of human p97 ATPase; recombinant p97 ATPase, Kinase-Glo ATP luminescence, 3 h; inhibition, % at 8 µM; 0.42% of 220,000 active; AID 1481; in the data active means inhibition above about 15%;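 further: 0% = DMSO vehicle and 100% = wells lacking enzyme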
UBC9 SUMO inh: blocks human SUMOylation mediated by UBC9; HTRF SUMOylation assay, SAE1/SAE2 + UBC9, in vitro; inhibition, % at 35 µM; 0.36% of 290,000 active; in the data active means inhibition above about 50%, passing the limit was not always enough; inconclusive means no clear call, values can overlap the other calls
FAS-TE inh: inhibitors of human fatty acid synthase thioesterase domain. P49327. recombinant FAS-TE, OMFH fluorogenic substrate, fluorescence endpoint. inhibition, % at 15 µM. 0.67% of 360,000 active;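 active means compounds whose normalised, plate-corrected inhibition of enzyme fluorescence in the single-dose primary screen is 50% or more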;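 further: 0% = DMSO with enzyme and 100% = substrate without enzyme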
Redox H2O2 prof: compounds producing H2O2 with reducing agent – biochemical, NIH compound library profiling, artefact control for MLSCN library redox annotation, primary screen | AID 878 | activation, % at 10 µM | DTT-dependent redox cycling H2O2, phenol red/HRP absorbance; 100% = 100 µM peroxide control, 0% = buffer | 0.03% of 200,000 active;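 active means activation of at least 50% relative to the plate's high and low controls in the primary single-dose screen; inactive means activation below 50%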;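 further: compound incubated with DTT at 0.8 mM final as the reducing agent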
Numbers without * were called inactive.

What do the screens show for `N#Cc1sc2nc(-c3ccccc3)cc(-c3ccco3)c2c1N`?
Furin inh: -27; PKD1 kinase inh: -7; p97 ATPase inh: 12; UBC9 SUMO inh: 88; FAS-TE inh: 17; Redox H2O2 prof: 1

Results for Nc1c(C(=O)NCc2ccccc2)c2nc3ccccc3nc2n1CCCN1CCOCC1 ?
Furin inh: -19; PKD1 kinase inh: 3; p97 ATPase inh: -4; UBC9 SUMO inh: 98*; FAS-TE inh: 24; Redox H2O2 prof: 1

How did C/C(=N\Nc1ncc(Cl)cc1Cl)c1ccccn1 do in these assays?
Furin inh: -9; PKD1 kinase inh: 61*; p97 ATPase inh: -2; UBC9 SUMO inh: -3; FAS-TE inh: 7; Redox H2O2 prof: -2

How did COc1cc(-c2nc(C(=O)NC3CCN(Cc4ccccc4)CC3)cc3c2[nH]c2ccccc23)cc(OC)c1OC do in these assays?
UBC9 SUMO inh: -6; FAS-TE inh: 77*

What do the screens show for `COc1ccc([C@@H]2[C@@H]3C(=O)N(C(C)(C)C)C(=O)[C@@H]3[C@]3(C)C(=O)N(c4ccc(C(F)(F)F)cc4)C(=O)N23)cc1`?
UBC9 SUMO inh: 0; FAS-TE inh: 31

How did CC(=O)Nc1ccc(S(=O)(=O)Nc2nc3ccccc3nc2Nc2ccc3ccccc3c2)cc1 do in these assays?
Furin inh: -26; PKD1 kinase inh: -2; p97 ATPase inh: 0; UBC9 SUMO inh: 55*; FAS-TE inh: 25; Redox H2O2 prof: 1

Results for N=C1S/C(=C\c2cccc3ccccc23)C(=O)N1c1ccc(F)cc1 ?
Furin inh: -26; PKD1 kinase inh: 2; p97 ATPase inh: 2; UBC9 SUMO inh: 63*; FAS-TE inh: 3; Redox H2O2 prof: 0

How did COC(=O)[C@]1(Cc2ccccc2)N[C@H](c2ccc(-c3ccc4c(c3)OCO4)cc2)[C@@H]2C(=O)N(C)C(=O)[C@@H]21 do in these assays?
FAS-TE inh: 86*

How did CC1(C)CC(=O)C(C=Nc2ccc(Cl)cn2)=C(O)C1 do in these assays?
Furin inh: 53*; PKD1 kinase inh: -6; p97 ATPase inh: -1; UBC9 SUMO inh: -5; FAS-TE inh: -7; Redox H2O2 prof: 0

Results for CCOc1ccc(NS(=O)(=O)c2c(C)nc3sc(CC)nn3c2=O)cc1 ?
UBC9 SUMO inh: 8; FAS-TE inh: 4

Results for COc1ccc(S(=O)(=O)N(CC(=O)NCc2ccco2)c2ccccc2OC)cc1 ?
UBC9 SUMO inh: 8; FAS-TE inh: -2

What do the screens show for `COc1ccccc1/C=N/NC(=O)c1ccc(CN2C(=O)c3cccc4cccc2c34)cc1`?
Furin inh: -13; p97 ATPase inh: 1; UBC9 SUMO inh: 59*; FAS-TE inh: 22

How did COc1ccc(N2CCN(C(=O)CSc3ccc(C)cc3)CC2)cc1 do in these assays?
Furin inh: -16; PKD1 kinase inh: -4; p97 ATPase inh: 4; UBC9 SUMO inh: 8; FAS-TE inh: -7; Redox H2O2 prof: -1

How did O=C1c2ccccc2C(=O)N1CCCCN1CCN(CCCCN2C(=O)c3ccccc3C2=O)CC1 do in these assays?
Furin inh: 26*; PKD1 kinase inh: -5; p97 ATPase inh: 1; Redox H2O2 prof: 0

Results for CCCCCOc1ccc(C2NC(=O)NC2=O)cc1 (configuration not stated) ?
Furin inh: -16; PKD1 kinase inh: 18; p97 ATPase inh: 2; UBC9 SUMO inh: 17; FAS-TE inh: -2; Redox H2O2 prof: 0

How did Cc1c(C(=O)Nc2ccc(F)cc2)cn2c(nc3ccccc32)c1C#N do in these assays?
Furin inh: -28; p97 ATPase inh: 4; UBC9 SUMO inh: 53*; FAS-TE inh: -3

How did Nc1ccc(N2CCCCC2)cc1N1CCCCC1 do in these assays?
Furin inh: -24; PKD1 kinase inh: 15; p97 ATPase inh: 0; UBC9 SUMO inh: 8; FAS-TE inh: -16; Redox H2O2 prof: 1

Results for O=C(CC1Nc2cccc3cccc(c23)NC1=O)Nc1ccc(F)cc1 (configuration not stated) ?
Furin inh: -4; PKD1 kinase inh: -6; p97 ATPase inh: 3; UBC9 SUMO inh: 68*; FAS-TE inh: 6; Redox H2O2 prof: 0

How did CN1c2cccc3cccc(c23)N(C)C1(C)C do in these assays?
Furin inh: -15; PKD1 kinase inh: 1; p97 ATPase inh: 4; UBC9 SUMO inh: 20; FAS-TE inh: 1; Redox H2O2 prof: 2

Results for Cc1cccc(NC(=S)N(CCN2CCOCC2)Cc2ccccc2F)c1 ?
Furin inh: -27; PKD1 kinase inh: -4; p97 ATPase inh: 3; UBC9 SUMO inh: -7; FAS-TE inh: 10; Redox H2O2 prof: 0

How did O=C(Nc1ccc(-c2nnc3n2CCCCC3)cc1)c1cc2ccccc2o1 do in these assays?
Furin inh: -28; PKD1 kinase inh: -4; p97 ATPase inh: 1; UBC9 SUMO inh: 11; FAS-TE inh: 1; Redox H2O2 prof: 0

Results for O=C(O)CCC(C(=O)O)N1C(=O)C2C3CCC(C3)C2C1=O (configuration not stated) ?
FAS-TE inh: -3

What do the screens show for `NC(=O)c1ccc(SCC(=O)OCC(=O)NCC2CCCCC2)c([N+](=O)[O-])c1`?
FAS-TE inh: -4

How did CSc1cccc(NC(=O)C2CCCN(S(=O)(=O)c3cnc[nH]3)C2)c1 (configuration not stated) do in these assays?
Furin inh: -44; PKD1 kinase inh: -7; p97 ATPase inh: 17*; UBC9 SUMO inh: 3; FAS-TE inh: -13; Redox H2O2 prof: -1

Results for O=C(C1CCCCC1)N1CCC2CC1c1cc(Cl)ccc12 (configuration not stated) ?
FAS-TE inh: 1

Results for COc1ccc2c(n1)Sc1nc3ccccc3nc1N2 ?
Furin inh: -10; p97 ATPase inh: 1; UBC9 SUMO inh: 75*; FAS-TE inh: -26

Results for CC1=C(C(=O)N2CCOCC2)CC(CC(=O)NCc2cccs2)C(=O)N1Cc1ccccc1 (configuration not stated) ?
FAS-TE inh: -9

What do the screens show for `COc1ccc(C(=O)NC(CC(=O)O)c2cc([N+](=O)[O-])ccc2Cl)cc1` (configuration not stated)?
Furin inh: -22; PKD1 kinase inh: -3; p97 ATPase inh: 6; UBC9 SUMO inh: -9; FAS-TE inh: 48; Redox H2O2 prof: 0

What do the screens show for `CN1C(=O)CC(Nc2cccc3cccc(N)c23)C1=O` (configuration not stated)?
Furin inh: -16; PKD1 kinase inh: 11; p97 ATPase inh: 7; UBC9 SUMO inh: 90*; FAS-TE inh: -3; Redox H2O2 prof: 0

What do the screens show for `N=C1/C(=C/c2ccc(-c3cccc(C(=O)O)c3)o2)C(=O)N=C2SC=C(c3ccccc3)N12`?
Furin inh: 5; PKD1 kinase inh: 6; p97 ATPase inh: 13; UBC9 SUMO inh: 78*; FAS-TE inh: 12; Redox H2O2 prof: -1

How did Cc1cc(/C=C2\SC(=O)N(C)C2=O)c(C)n1-c1ccc(O)cc1 do in these assays?
UBC9 SUMO inh: 74*; FAS-TE inh: 11

Screening results as filed in PubChem BioAssay.
